Drawing on the supplement of paper PMC8047044, this text covers neurite formation score for 40 molecules.

The test system of the assay is Neuro-2a. As to the kind of experiment: neurite formation score, plate-normalized to DMSO control mean 5.04 (score (0-8 scale)); higher = more or longer neurites. To be noted: 0.1 µM. Here is the method: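 Neuro-2a mouse neuroblastoma cells in PLL-coated 96-well plates were pre-treated for 1 h in DMEM(+) with each kinase inhibitor at 0.1 µM, then switched to serum-free DMEM(-) with inhibitor to induce neurite outgrowth and fixed about 2-3 h later. Three blinded observers scored neurite formation from 0 (no neurites) to 8 (long neurites on almost all cells).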
With `Cc1cc(O)c2c(c1)C(=O)c1cccc(O)c1C2=O` [Chrysophanol], the neurite formation score came to 4.76.

The molecule `C=CC(=O)Nc1cccc(Nc2nc(Nc3ccc(OCCOC)cc3)ncc2F)c1` returned a neurite formation score of 4.71.

`CC(C)N(CCC(=O)c1ccc2ccccc2c1)Cc1ccccc1` came in with a neurite formation score of 4.92. Molecule `N#Cc1cccc(-c2c[nH]c3ncnc(N4CCOCC4)c23)c1` had a neurite formation score of 4.75. For the molecule `C[C@H]1Oc2cc(cnc2N)-c2c(nn(C)c2C#N)CN(C)C(=O)c2ccc(F)cc21`, the neurite formation score amounted to 5.08.

Regarding `CCN1CCN(Cc2ccc(NC(=O)Nc3ccc(Oc4cc(NC)ncn4)cc3)cc2C(F)(F)F)CC1`, the neurite formation score turned out to be 2.04.

As to `O=C1NC(=O)/C(=C\c2ccc3nccnc3c2)S1`, the neurite formation score worked out at 5.09. On to `Cc1ccc2c(Nc3ccc(Cl)cc3)nccc2c1Nc1ncccc1-c1ncnc2nc[nH]c12` [B-Raf inhibitor 1], for which the neurite formation score was found to be 4.76. The value for `Cc1c[nH]c(/C=C2\C(=O)Nc3ccccc32)c1CCC(=O)O` was 5.92; that for `CCOc1cc(C(=O)N2CCC(N3CCN(C)CC3)CC2)ccc1Nc1ncc2c(n1)N(C1CCCC1)c1ccccc1C(=O)N2C` was 4.25; that for `O=c1sn(-c2cccc3ccccc23)c(=O)n1Cc1ccccc1` [Tideglusib] was 5.08. The value for `Oc1ccc2ccccc2c1SSc1c(O)ccc2ccccc12` was 5.42; that for `CO[C@@H](C(=O)N1Cc2[nH]nc(NC(=O)c3ccc(N4CCN(C)CC4)cc3)c2C1)c1ccccc1` was 4.58. In turn, `CNc1nc(Nc2cnn(C3CCN(C4COC4)CC3F)c2Cl)ncc1C(F)(F)F` (stereo not given) showed a neurite formation score of 4.75. Molecule `Cc1cc2c(F)c(Oc3ncnn4cc(OC[C@@H](C)OC(=O)[C@H](C)N)c(C)c34)ccc2[nH]1` registered a neurite formation score of 4.04. The value for `O=C1NC(=O)C(c2cnc3ccccn23)=C1c1cn2c3c(cc(F)cc13)CN(C(=O)N1CCCCC1)CC2` was -0.576; that for `COc1cc2nccc(Oc3ccc(NC(=O)Nc4cc(C)on4)c(Cl)c3)c2cc1OC` [Tivozanib (AV-951)] was 4.71; that for `COc1cc2ncnc(Nc3cccc(Br)c3)c2cc1OC` was 5.09. The value for `CN(C)S(=O)(=O)c1ccc2c(c1)/C(=C/c1cc3c([nH]1)CCCC3)C(=O)N2` was 4.75. As for `O=[N+]([O-])c1ccc(-c2nc(-c3ccc(F)cc3)c(-c3ccncc3)[nH]2)cc1`, the neurite formation score came out at 4.25. As for `CN(C)c1ccc(-c2nc3ncc(Cl)c(N4CCN(CC(=O)Nc5nccs5)CC4)c3[nH]2)cc1`, the neurite formation score is 4.09.

In the case of `COc1cc(-c2cc(-c3ccc(N4CCNCC4)cc3)cnc2C)cc(OC)c1OC`, the neurite formation score amounted to 5.09. The result for `CCn1nnc2c(N3CCOCC3)nc(-c3ccc(NC(=O)Nc4ccc(C(=O)N5CCN(C)CC5)cc4)cc3)nc21` reads 4.76; that for `Cc1ccc(NC(=O)c2ccc(CN3CCN(C)CC3)cc2)cc1Nc1nc(-c2cccnc2)cs1` [Masitinib (AB1010)], 4.38.

The molecule `Cc1ccc(-c2csc3ncnc(SCCC(=O)O)c23)cc1` had a neurite formation score of 4.58. The value for `CN1C/C=C/CCOc2cccc(c2)-c2ccnc(n2)Nc2cccc(c2)C1` was 4.42. `CCC[C@H](NC(=O)/C(C#N)=C/c1cccc(Br)n1)c1ccccc1` displayed a neurite formation score of 4.21. The value for `COC(=O)Nc1nc2cc(C(=O)c3cccs3)ccc2[nH]1` [Nocodazole] was 1.58. The result for `CN([C@@H](Cc1ccc(OS(=O)(=O)c2cccc3cnccc23)cc1)C(=O)N1CCN(c2ccccc2)CC1)S(=O)(=O)c1cccc2cnccc12` reads 4.54; that for `O=C(O)c1ccc(-c2c[nH]c3ncc(-c4ccccc4)cc23)cc1C1CCCC1`, 3.92. The molecule `C=CC(=O)Nc1cccc(Oc2nc(Nc3ccc(N4CCN(C)CC4)cc3OC)ncc2Cl)c1` showed a neurite formation score of 4.04. The result for `CCn1cc(-c2ccnc3[nH]c(-c4cccc(CN(C)C)c4)cc23)c(-c2ccc(NC(=O)N(C)C)cc2)n1` reads 5.25; that for `Cc1cc2c(F)c(Oc3ncnn4cc(OC[C@@H](C)O)c(C)c34)ccc2[nH]1`, 4.38.

`Cc1cc(C(C)Nc2ccccc2)c2nc(N3CCOCC3)cc(=O)n2c1` (stereo not given): the neurite formation score amounted to 3.76.

Molecule `CNC(=O)c1cc(Oc2ccc(NC(=O)Nc3ccc(Cl)c(C(F)(F)F)c3)cc2)ccn1` [Sorafenib] gave a neurite formation score of 4.71. As for `O=C1c2ccccc2-c2n[nH]c3cccc1c23`, the neurite formation score was 3.92.

`Cn1c(=O)n(-c2ccc(C(C)(C)C#N)cc2)c2c3cc(-c4cnc5ccccc5c4)ccc3ncc21`: the neurite formation score turned out to be 5.21. `O=C1NC(=O)C(c2ccccc2[N+](=O)[O-])=C1Nc1ccc(O)c(Cl)c1` registered a neurite formation score of 5.21.

The molecule `Nc1cc(N)c(N)cc1N` [FAK Inhibitor 14] had a neurite formation score of 4.08. The value for `O=C(Nc1cccnc1)c1cc(-c2ccnc(F)c2)ccc1OCc1ccccc1` was 5.08.
